Inconclusive results are not listed. Activity calls are given as the source filed them. The call rests on the fitted dose curve; in most records, active means well fitted cell-killing curve with a large enough effect; inconclusive means small, poorly fitted or top-dose-only effect; inactive means flat fitted curve, though single readings scatter.
Experiments:
[1] = Cell Viability - LYMP2-013 (AID 970); details: LYMP2-013 lymphoblastoid cells viability; series mostly up to 92.2 µM; further: nearly all actives have a fitted effect of over 55% in size
Summary of the method: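 Human lymphoblastoid cells, 2500/well, were preincubated 5 hr at 37 C, then treated with compounds for 24 hr at 37 C in complete medium. Intracellular ATP was read by CellTiter-Glo luminescence; AC50 from Hill-equation fits of concentration-response data.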

[2] = Cell Viability - LYMP2-015 (AID 971); details: LYMP2-015 lymphoblastoid cell viability; series mostly up to 92.2 µM; further: nearly all actives have a fitted effect of over 55% in size
Summary of the method: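 Human lymphoblastoid cells (2500/well) in complete medium were preincubated 5 hr at 37 C, then compound-treated 24 hr at 37 C. Intracellular ATP was read by CellTiter-Glo luminescence after 30 min at room temperature; AC50 came from Hill-equation concentration-response fits.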

[3] = Cell Viability - LYMP2-017 (AID 972); details: LYMP2-017 lymphoblastoid cell viability; series mostly up to 92.2 µM; further: nearly all actives have a fitted effect of over 55% in size
Summary of the method: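 Human lymphoblastoid cells (2500/well) were seeded in complete medium, held 5 hr at 37 C, then exposed to compounds for 24 hr at 37 C. Intracellular ATP was read by CellTiter-Glo luminescence after 30 min at room temperature, with AC50 values from Hill-equation fits.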

[4] = Cell Viability - LYMP2-019 (AID 973); details: LYMP2-019 lymphoblastoid cell line viability; series mostly up to 92.2 µM; further: nearly all actives have a fitted effect of over 55% in size
Summary of the method: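 Human lymphoblastoid cells were seeded at 2500 cells/well, preincubated 5 hr at 37 C, then exposed to compounds for 24 hr at 37 C in complete medium. Intracellular ATP was measured by CellTiter-Glo luminescence; AC50 from Hill fits.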

[5] = Cell Viability - LYMP2-021 (AID 974); details: LYMP2-021 lymphoblastoid cells viability; series mostly up to 92.2 µM
Summary of the method: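 Human lymphoblastoid cells (2500/well) were preincubated 5 hr at 37 C, then exposed to compounds for 24 hr at 37 C in complete medium. Intracellular ATP was read by CellTiter-Glo luminescence; AC50 came from Hill-equation fits of concentration-response data.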

[6] = Cell Viability - LYMP2-023 (AID 975); details: LYMP2-023 lymphoblastoid cell viability; series mostly up to 92.2 µM
Summary of the method: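 Human lymphoblastoid cells (2500/well) were preincubated 5 hr at 37 C, then exposed to compounds for 24 hr at 37 C in complete medium. Cellular ATP was read by CellTiter-Glo luminescence, and AC50 came from Hill-equation fits.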

[7] = Cell Viability - LYMP2-025 (AID 976); details: LYMP2-025 lymphoblastoid cell viability; series mostly up to 92.2 µM
Summary of the method: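 Human lymphoblastoid LYMP2-025 cells (2500/well) were pre-incubated 5 hr at 37 C, then treated with compounds for 24 hr at 37 C in complete medium. Viability was read as intracellular ATP by CellTiter-Glo luminescence; AC50 from Hill fits.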

[8] = Cell Viability - LYMP2-002 (AID 977); details: LYMP2-002 lymphoblastoid cell viability, qHTS; series mostly up to 92.2 µM;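 further: compound exposure lasted 24 h at 37 °C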
Summary of the method: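 Human lymphoblastoid LYMP2-002 cells, 2500 per well, exposed to compounds for 24 h at 37 C in complete medium; viability read as intracellular ATP by CellTiter-Glo luminescence, AC50 from Hill fits.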

[9] = Cell Viability - LYMP2-006 (AID 978); details: LYMP2-006 lymphoblastoid cell viability, qHTS; series mostly up to 92.2 µM; further: nearly all actives have a fitted effect of over 60% in size
Summary of the method: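 Concentration-dependent loss of intracellular ATP in a human lymphoblastoid line after 24 hr treatment at 37 C was measured by CellTiter-Glo luminescence, with AC50 values obtained from standard Hill-equation modelling.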

[10] = Cell Viability - LYMP2-007 (AID 979); details: LYMP2-007 lymphoblastoid cell viability; series mostly up to 92.2 µM;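 further: cells exposed to compound for 24 h before reading; nearly all actives have a fitted effect of over 60% in size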
Summary of the method: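 Human lymphoblastoid cells (2500/well) were plated in complete medium, incubated 5 hr at 37 C, then exposed to compounds for 24 hr at 37 C. Intracellular ATP was read by CellTiter-Glo luminescence after 30 min at room temperature; AC50 from Hill fits.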

Measured: outcome

CCOC(=O)CC(SP(=S)(OC)OC)C(=O)OCC (stereo not given)
inactive: all assays above

COc1cc(OC)c(OC)cc1C=O
inactive: all assays above

Oc1ccc(Cl)cc1
inactive: all assays above

CCC(C)(C)c1ccc(O)cc1
inactive: all assays above

Nc1ccccc1
not listed: [8]
inactive: all other assays above

CC(C)NC(C)C
inactive: all assays above

C[C@]12CCC(=O)C=C1CC[C@@H]1[C@@H]2CC[C@]2(C)C(=O)CC[C@@H]12
inactive: all assays above

CC(C)c1cccc(C(C)C)c1O
not listed: [7]
inactive: all other assays above

C[C@]12CCC(=O)C=C1CC[C@@H]1[C@@H]2CC[C@@]2(C)[C@H]1CC[C@]2(C)O
inactive: all assays above

O=C(O)CCCc1ccc(N(CCCl)CCCl)cc1
inactive: [4] | [6] | [7] | [8] | [9]

O=P1(N(CCCl)CCCl)NCCCO1 (stereo not given)
inactive: all assays above

C[C@]1(O)CC[C@H]2[C@@H]3CCC4=CC(=O)CC[C@]4(C)[C@@]3(F)[C@@H](O)C[C@@]21C
inactive: all assays above

COC(=O)C(c1ccccc1)C1CCCCN1 (stereo not given)
not listed: [2]
inactive: all other assays above

CN1C[C@H](C(=O)N[C@]2(C)O[C@@]3(O)[C@@H]4CCCN4C(=O)[C@H](Cc4ccccc4)N3C2=O)C=C2c3cccc4[nH]cc(c34)C[C@H]21
not listed: [2] | [4]
inactive: all other assays above

Clc1ccc(C(c2ccc(Cl)cc2)C(Cl)(Cl)Cl)cc1
inactive: all assays above

COP(=S)(OC)Oc1ccc(SC)c(C)c1
inactive: all assays above

Nc1ccccc1C(=O)O
inactive: all assays above

NCCc1ccc(O)cc1
inactive: all assays above

CCCC(C)(COC(N)=O)COC(N)=O
inactive: all assays above
